Data from PubChem BioAssay.
Unmarked numbers belong to inactive results. A call without a number means that no potency is given here. For some of these results: Potency and affinity values are given separately. Calls of active or inactive are those of the source. Unless noted, how the calls were made is not given here.

Tests used:
[1] = antimalarial activity against Dd2 strain (AID 2302;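 active means growth inhibition above 50% at the single 2 µM test dose, taken to imply half-maximal potency below 2 µM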); details: P. falciparum Dd2 in RBCs, LDH growth readout, 72 h; at 2 µM; hits give high values
[2] = HepG2 cytotoxicity, primary screen, cytotoxicity control for P. falciparum antimalarial project, cell-based, ATP luminescence (AID 2303;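 active means inhibition above 50%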); details: HepG2 viability, 24-48 h, at 10 µM, hits give high values
[3] = biological target: L-lactate dehydrogenase (Plasmodium falciparum (isolate CDC / Honduras)) (UniProt Q27743); assay: PfLDH activity inhibition – cell lysate, 3D7 strain, counter-screen for P. falciparum growth inhibition project (AID 2304); details: P. falciparum 3D7 crude extract, LDH APAD/NBT absorbance; at 2 µM; hits give high values
[4] = inhibition of 3D7 malaria parasite growth – strain 3D7 (AID 2306); details: P. falciparum 3D7 erythrocytic growth, LDH absorbance, 72 h; at 2 µM; hits give high values
[5] = biological target: Calcium-dependent protein kinase 1 (Plasmodium falciparum (isolate 3D7)) (UniProt P62344); assay: PfCDPK1 kinase inhibitors, biochemical, TCAMS library (AID 1159585; cut-off not given, nearly all actives have IC50 up to about 0.98 µM;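 further: inhibitors leave more ATP so luminescence rises with inhibition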); details: recombinant PfCDPK1, Kinase-Glo ATP depletion luminescence
[6] = biological target: Plasmodium falciparum protein kinase 6 (PK6, PF3D7_1337100) (UniProt Q8IDW1); assay: PfPK6 kinase inhibitors, biochemical, TCAMS library (AID 1159586); details: recombinant PfPK6, Kinase-Glo ATP depletion luminescence
[7] = biological target: Protein kinase 7 (PK7), Plasmodium falciparum 3D7 (PF3D7_0213400) (UniProt Q7YTF7); assay: inhibition of Plasmodium PK7 catalytic activity – biochemical, TCAMS antimalarial set, Kinase-Glo luminescence (AID 1159587); details: recombinant PfPK7, Kinase-Glo ATP depletion luminescence
[8] = biological target: Calcium-dependent protein kinase 4 (Plasmodium falciparum (isolate 3D7)) (UniProt Q8IBS5); assay: PfCDPK4 kinase inhibitors, biochemical, TCAMS library (AID 1159588; cut-off not given, nearly all actives have IC50 up to about 0.91 µM); details: recombinant PfCDPK4, Kinase-Glo ATP depletion luminescence
Sequence of Calcium-dependent protein kinase 4 (Plasmodium falciparum (isolate 3D7)) (Q8IBS5 whole entry, looked up): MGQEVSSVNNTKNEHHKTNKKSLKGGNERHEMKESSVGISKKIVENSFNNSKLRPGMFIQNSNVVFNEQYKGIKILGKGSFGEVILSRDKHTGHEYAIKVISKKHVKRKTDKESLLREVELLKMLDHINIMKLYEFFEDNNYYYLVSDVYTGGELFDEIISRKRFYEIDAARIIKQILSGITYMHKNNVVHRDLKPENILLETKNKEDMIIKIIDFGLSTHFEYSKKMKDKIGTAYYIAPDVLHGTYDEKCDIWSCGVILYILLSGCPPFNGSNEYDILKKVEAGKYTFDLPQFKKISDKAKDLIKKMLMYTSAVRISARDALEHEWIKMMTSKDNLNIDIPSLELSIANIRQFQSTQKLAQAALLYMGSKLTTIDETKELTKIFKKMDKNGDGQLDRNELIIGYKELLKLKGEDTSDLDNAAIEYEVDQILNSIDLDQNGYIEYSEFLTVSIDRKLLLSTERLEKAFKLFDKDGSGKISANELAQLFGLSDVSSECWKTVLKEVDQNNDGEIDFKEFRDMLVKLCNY

Sequence of Calcium-dependent protein kinase 1 (Plasmodium falciparum (isolate 3D7)) (P62344 whole entry, looked up): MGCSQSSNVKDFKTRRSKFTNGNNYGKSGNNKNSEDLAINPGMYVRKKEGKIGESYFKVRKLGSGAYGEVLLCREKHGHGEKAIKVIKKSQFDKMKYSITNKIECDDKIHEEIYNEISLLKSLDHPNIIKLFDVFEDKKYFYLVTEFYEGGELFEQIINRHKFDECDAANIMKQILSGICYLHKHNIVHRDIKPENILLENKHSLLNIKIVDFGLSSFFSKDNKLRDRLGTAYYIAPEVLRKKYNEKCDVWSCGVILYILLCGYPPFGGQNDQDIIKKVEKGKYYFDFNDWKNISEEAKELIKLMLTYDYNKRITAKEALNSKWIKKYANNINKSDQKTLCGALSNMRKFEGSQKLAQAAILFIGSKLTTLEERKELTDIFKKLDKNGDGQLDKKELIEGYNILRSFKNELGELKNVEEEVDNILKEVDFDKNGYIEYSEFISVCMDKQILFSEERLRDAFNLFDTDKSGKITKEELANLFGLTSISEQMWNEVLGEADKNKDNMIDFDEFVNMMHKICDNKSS
Sequence of Plasmodium falciparum protein kinase 6 (PK6, PF3D7_1337100) (Q8IDW1 1-305): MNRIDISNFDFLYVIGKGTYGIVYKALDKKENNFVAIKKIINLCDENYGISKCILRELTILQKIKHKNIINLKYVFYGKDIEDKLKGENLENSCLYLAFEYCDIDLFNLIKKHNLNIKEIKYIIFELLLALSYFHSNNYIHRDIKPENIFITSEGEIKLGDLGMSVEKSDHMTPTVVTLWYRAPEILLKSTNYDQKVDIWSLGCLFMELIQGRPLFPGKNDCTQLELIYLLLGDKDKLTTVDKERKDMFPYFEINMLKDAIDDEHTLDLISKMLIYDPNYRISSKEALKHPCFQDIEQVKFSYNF
Sequence of L-lactate dehydrogenase (Plasmodium falciparum (isolate CDC / Honduras)) (Q27743 whole entry, looked up): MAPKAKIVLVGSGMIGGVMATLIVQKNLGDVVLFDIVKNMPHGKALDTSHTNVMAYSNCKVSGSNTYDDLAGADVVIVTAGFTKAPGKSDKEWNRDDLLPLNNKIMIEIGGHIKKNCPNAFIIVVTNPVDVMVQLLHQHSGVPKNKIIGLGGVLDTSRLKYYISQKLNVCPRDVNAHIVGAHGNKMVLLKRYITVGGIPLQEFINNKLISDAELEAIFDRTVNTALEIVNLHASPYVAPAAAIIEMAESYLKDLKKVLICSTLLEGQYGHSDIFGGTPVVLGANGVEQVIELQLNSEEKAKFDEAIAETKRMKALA
Sequence of Protein kinase 7 (PK7), Plasmodium falciparum 3D7 (PF3D7_0213400) (Q7YTF7 1-343): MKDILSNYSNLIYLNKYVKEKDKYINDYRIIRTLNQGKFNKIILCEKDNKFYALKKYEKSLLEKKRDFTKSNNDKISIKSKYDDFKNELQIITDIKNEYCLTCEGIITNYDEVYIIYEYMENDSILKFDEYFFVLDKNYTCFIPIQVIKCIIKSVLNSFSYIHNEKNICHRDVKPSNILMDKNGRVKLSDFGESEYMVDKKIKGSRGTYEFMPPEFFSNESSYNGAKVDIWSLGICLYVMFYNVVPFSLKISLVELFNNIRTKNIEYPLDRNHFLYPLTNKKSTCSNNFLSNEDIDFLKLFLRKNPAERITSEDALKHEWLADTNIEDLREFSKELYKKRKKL

Row | SMILES | growth inhibition [1] | inhibition [2] | inhibition [3] [%] | growth inhibition [4] | outcome [5] | outcome [6] | outcome [7] | outcome [8]
1 | CCC[C@@H]([C@@H](CC1CCCCC1)C(=O)N[C@H](C(=O)Nc1nccs1)C(C)(C)SCCNC(=O)OCc1ccccn1)N(O)C=O | 96% (active) | 17% | -5 | 99% (active) | inactive | inactive | inactive | inactive
2 | COc1ccc(CNC(=O)c2cnc3c(O)cccc3c2Nc2cccc(NC(=O)c3ccc(Cl)c(Cl)c3)c2)cc1 | 89% (active) | 54% (active) | 4 | 96% (active) | inactive | inactive | inactive | inactive
3 | CCNc1cc(C(=O)N[C@@H](Cc2ccccc2)[C@H](O)CNC2C3CC4CC(C3)CC2C4)cc(N2CCCCS2(=O)=O)c1 (stereo not given in full) | 96% (active) | -2% | 6 | 97% (active) | inactive | inactive | inactive | inactive
4 | Cc1nc(-c2ccccc2)nc(N2CCN(C(=O)c3ccco3)CC2)c1Cc1ccccc1F | 86% (active) | 7% | 1 | 95% (active) | inactive | inactive | inactive | inactive
5 | CC(C)c1sc(N2CCN(C)CC2)nc1C(=O)NCCc1cccc(Cl)c1 | 15% | 9% | -1 | 91% (active) | inactive | inactive | inactive | inactive
